Compounds without any hit were thinned out: in the full panel of roughly 79,000, 15% have a hit. Activity calls are given as the source filed them. No stated cut-off is given here; in the data, active means growth inhibition above about 70%; inactive means the rest.
How the values were obtained:
[1] = NCI Yeast Anticancer Drug Screen. Data for the rad52 strain (AID 147);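 further: 0% = growth of vehicle-treated control cultures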; conditions: S. cerevisiae rad52 mutant growth inhibition, hits give high values
How it was run: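 Screen used a yeast mutant impaired in DNA repair. After compound exposure, growth was measured. Values reflect inhibition compared with vehicle-treated cells.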

[2] = NCI Yeast Anticancer Drug Screen. Data for the wt1 strain (AID 149);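 further: 0% = growth of vehicle-treated wt1 cultures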; conditions: S. cerevisiae wt1 strain (SPY 50644) growth inhibition, hits give high values
How it was run: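 wt1 yeast, compound-treated; % growth inhibition vs vehicle control.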

[3] = NCI Yeast Anticancer Drug Screen. Data for the rad50EPP+ strain (AID 151);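 further: 0% = growth of vehicle-treated control cultures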; conditions: S. cerevisiae rad50 mutant strain, hits give high values
How it was run: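 Exposing the rad50EPP+ strain to each compound, growth was compared with vehicle-only cultures to give inhibition.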

[4] = NCI Yeast Anticancer Drug Screen. Data for the mgt1 strain (AID 153); conditions: S. cerevisiae mgt1 mutant growth inhibition, hits give high values
How it was run: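 Genetically defined yeast (mgt1) treated with compound; inhibition of growth expressed against vehicle-treated controls.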

[5] = NCI Yeast Anticancer Drug Screen. Data for the rad50 strain (AID 155);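 further: 0% = growth of vehicle-only cultures of the same strain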; conditions: S. cerevisiae rad50 strain growth inhibition, hits give high values
How it was run: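 Genetically altered yeast (DNA repair pathway); compound treatment; growth inhibition vs vehicle ctrl.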

[6] = NCI Yeast Anticancer Drug Screen. Data for the mec2-1 strain (AID 157); conditions: S. cerevisiae mec2-1 strain, hits give high values
How it was run: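 Readout is yeast growth inhibition, normalised to vehicle-treated controls, in the mec2-1 strain exposed to compound.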

[7] = NCI Yeast Anticancer Drug Screen. Data for the rad14 strain (AID 159);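 further: 0% = growth of vehicle-treated control cultures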; conditions: S. cerevisiae rad14 strain growth inhibition, hits give high values
How it was run: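 Test compounds were applied to a repair-deficient yeast strain. Its growth was then compared with that of cultures given vehicle alone, and inhibition was expressed relative to those controls.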

[8] = NCI Yeast Anticancer Drug Screen. Data for the sgs1 mgt1 strain (AID 161);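 further: 0% = growth of cultures given vehicle only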; conditions: S. cerevisiae sgs1 mgt1 strain, hits give high values
How it was run: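 Compounds are added to genetically altered yeast, and growth is compared with cultures given vehicle alone to give percent inhibition.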

[9] = NCI Yeast Anticancer Drug Screen. Data for the CLN2oe strain (AID 163);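 further: 0% = growth of vehicle-only control cultures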; conditions: S. cerevisiae CLN2oe strain, hits give high values
How it was run: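 Values reflect how much compound exposure reduced yeast growth, referenced to vehicle-exposed cells. Assay organism is a strain with a defined genetic change affecting cell-cycle control.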

[10] = NCI Yeast Anticancer Drug Screen. Data for the cln2 rad14 strain (AID 165);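 further: 0% = growth equal to vehicle treated cultures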; conditions: S. cerevisiae cln2 rad14 strain, hits give high values
How it was run: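 Relative to vehicle controls, growth inhibition of compound-treated cln2 rad14 yeast was recorded.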

[11] = NCI Yeast Anticancer Drug Screen. Data for the bub3 strain (AID 167); conditions: S. cerevisiae bub3 mutant strain, hits give high values
How it was run: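 Yeast carrying a defined mutation is treated with each compound, and growth is compared with that of vehicle-exposed cells to give inhibition.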

[12] = NCI Yeast Anticancer Drug Screen. Data for the wt2 strain (AID 169);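 further: 0% = growth of vehicle-treated yeast cultures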; conditions: S. cerevisiae wt2 strain growth inhibition, hits give high values
How it was run: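 Values express reduction in yeast growth under compound treatment, referenced to vehicle-treated cells.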

[13] = NCI Yeast Anticancer Drug Screen. Data for the mlh1 strain (AID 171);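 further: 0% = growth of vehicle-treated control cultures of the same strain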; conditions: S. cerevisiae mlh1 strain growth inhibition, hits give high values
How it was run: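 Steps: expose the defined-mutant yeast strain to compound; expose a parallel culture to vehicle; measure growth; express compound effect as inhibition relative to the vehicle culture.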

[14] = NCI Yeast Anticancer Drug Screen. Data for the sgs1 strain (AID 173);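 further: 0% = growth of vehicle-only control cultures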; conditions: S. cerevisiae sgs1 mutant, hits give high values
How it was run: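 Treat defined-mutant yeast with compound; measure growth; calculate inhibition relative to vehicle-treated cells.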

[15] = NCI Yeast Anticancer Drug Screen. Data for the mlh1 rad18 strain (AID 175); conditions: S. cerevisiae mlh1 rad18 strain growth inhibition, hits give high values
How it was run: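 Test agents were incubated with a yeast strain of defined genotype (DNA damage repair defect). Inhibition of growth was derived by comparison with vehicle-exposed cultures.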

[16] = NCI Yeast Anticancer Drug Screen. Data for the rad18 strain (AID 177); conditions: S. cerevisiae rad18 mutant growth inhibition, hits give high values
How it was run: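 A genetically defined yeast mutant impaired in DNA damage repair was treated with test compounds, then its growth was measured against cultures receiving vehicle alone.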

[17] = at 5.0 µM (retest, dose inferred, filed as 0.5)
[18] = at 50.0 µM (retest, dose inferred, filed as 5.0)

Measured: growth inhibition

COc1cc(O)c2c(O)c3c(c4c2c1[C@]1(C4)C(C)=CCCC1(C)C)[C@H](O)[C@@]1(O)CC(=O)C(C(N)=O)=C(O)[C@@]1(O)C3=O
inactive: [1]; at 1.2 µM -1% | [2]; at 1.2 µM -16% | [2]; at 3.7 µM 56% | [3]; at 1.2 µM -52% | [3]; at 3.7 µM 60% | [4]; at 1.2 µM -16% | [5]; at 1.2 µM -37% | [5]; [17] 2% | [6]; at 1.2 µM -36% | [7]; at 1.2 µM -57% | [7]; at 3.7 µM 50% | [8]; [17] 21% | [9]; at 1.2 µM -6% | [10]; [17] 1% | [11]; at 1.2 µM -1% | [11]; [17] -7% | [12]; at 1.2 µM -30% | [12]; at 3.7 µM -16% | [13]; at 1.2 µM -21% | [13]; at 3.7 µM 67% | [14]; at 1.2 µM -38% | [15]; [17] -5% | [16]; at 1.2 µM -21%
active: [1]; at 3.7 µM 92% | [1]; at 11.0 µM 98% | [1]; at 33.0 µM 98% | [1]; at 100.0 µM 95% | [2]; at 11.0 µM 98% | [2]; at 33.0 µM 97% | [2]; at 100.0 µM 93% | [3]; at 11.0 µM 97% | [3]; at 33.0 µM 96% | [3]; at 100.0 µM 89% | [4]; at 3.7 µM 94% | [4]; at 11.0 µM 99% | [4]; at 33.0 µM 98% | [4]; at 100.0 µM 93% | [5]; at 3.7 µM 87% | [5]; at 11.0 µM 97% | [5]; at 33.0 µM 96% | [5]; [18] 97% | [5]; at 50.0 µM 97% | [5]; at 100.0 µM 92% | [6]; at 3.7 µM 87% | [6]; [17] 83% | [6]; at 11.0 µM 98% | [6]; at 33.0 µM 98% | [6]; [18] 98% | [6]; at 50.0 µM 98.7% | [6]; at 100.0 µM 94% | [7]; at 11.0 µM 97% | [7]; at 33.0 µM 97% | [7]; at 100.0 µM 93% | [8]; [18] 98% | [8]; at 50.0 µM 98.7% | [9]; at 3.7 µM 94% | [9]; at 11.0 µM 98% | [9]; at 33.0 µM 97% | [9]; at 100.0 µM 93% | [10]; [18] 98% | [10]; at 50.0 µM 98.1% | [11]; at 3.7 µM 77% | [11]; at 11.0 µM 98% | [11]; at 33.0 µM 97% | [11]; [18] 98% | [11]; at 50.0 µM 98.2% | [11]; at 100.0 µM 94% | [12]; at 11.0 µM 97% | [12]; at 33.0 µM 96% | [12]; at 100.0 µM 95% | [13]; at 11.0 µM 97% | [13]; at 33.0 µM 97% | [13]; at 100.0 µM 95% | [14]; at 3.7 µM 88% | [14]; at 11.0 µM 97% | [14]; at 33.0 µM 97% | [14]; at 100.0 µM 93% | [15]; [18] 97% | [15]; at 50.0 µM 96.8% | [16]; at 3.7 µM 85% | [16]; at 11.0 µM 97% | [16]; at 33.0 µM 97% | [16]; at 100.0 µM 95%

Source: PubChem BioAssay (NCI)
